In PubChem BioAssay (NCATS):
Unmarked numbers belong to inactive results. Records with an inconclusive call do not appear. Activity calls are given as the source filed them. Unless noted, calls come from the whole dose curve; as a rule, active = well fitted curve in either direction with a large enough effect (not every such curve was filed as active); inconclusive = small, poorly fitted or top-dose-only effect, or another doubt; inactive = flat fitted curve, though single readings scatter.

Tests used:
[1] = target: Lysosomal acid glucosylceramidase (Homo sapiens) (UniProt P04062); assay: Glucocerebrosidase-p2 (AID 348; in the data active = potency below about 10 µM; note: potency is the fitted concentration of half-maximal effect); conditions: purified GBA, blue fluorogenic substrate, 40 min
Procedure, shortened: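 Compounds titrated from 0.6 nM upwards against 0.2 nM enzyme in pH 5.9 citric acid/KH2PO4, taurocholate, tween-20; blue fluorogenic substrate 80 uM, 40 min room temperature, stopped and read Ex 365/Em 440 for AC50.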

[2] = AP1 Signaling Pathway (AID 357); conditions: ME-180 AP-1-bla reporter, EGF-induced, beta-lactamase ratio, 5 h; at 7.69 µM (top of the series) unless noted;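 note: ME-180 reporter cells stimulated with EGF at its EC50 level; % is set by controls: 0 for no effect and ±100 for the full control effect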
Procedure, shortened: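 AP-1-bla ME-180 cells, Opti-MEM + 0.5% dialyzed FBS, plated overnight 37 °C. Cpd titration + EC50 EGF, 5 h 37 °C. CCF4 2.5 h RT; ex 405, em 460/530 ratio → %activity, AC50.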

[3] = target: Cytochrome P450 1A2 (Homo sapiens) (UniProt P05177); assay: p450-cyp1a2 (AID 410; calls by dose curve; note: potency is the fitted concentration of half-maximal effect;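 for activity change, negative = inhibition: -100% = full effect of reference inhibitor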); conditions: recombinant CYP1A2, luciferin-ME demethylation, luminescence; series mostly up to 11.4 µM
Procedure, shortened: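 Luminescent readout of luciferin formed from Luciferin-ME by human CYP1A2; data normalized against complete inhibition by 57 uM furafylline. Enzyme 20nM, substrate 100uM at Km, 100mM KPO4 buffer, 60 min reaction at room temperature.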

[4] = NFAT Signaling Pathway (AID 444); conditions: Jurkat NFAT-bla M1, carbachol, beta-lactamase ratio, 5 h; at 7.69 µM (top of the series) unless noted;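 note: carbachol stimulus at about its EC50 of 1 µM final; % is set by controls: 0 for no effect and ±100 for the full control effect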
Procedure, shortened: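 Jurkat cells carrying an NFAT-driven β-lactamase reporter and co-transfected muscarinic M1 receptor were treated with compound plus carbachol (1 uM final, an EC50 level) for 5 h at 37 °C. CCF4 loading followed for 1 h at RT; 460/530 nm ratio gave %activity.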

[5] = Stat Signaling Pathway (AID 446); conditions: ME-180 (cervical carcinoma) SIE beta-lactamase reporter, IL-6 stimulated, 5 h; at 7.69 µM (top of the series) unless noted;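 note: ME-180 cervical cancer cells given 40 pM IL-6 alongside compound; SIE-controlled beta-lactamase reporter measured as 460/530 nm FRET emission ratio; % is set by controls: 0 for no effect and ±100 for the full control effect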
Procedure, shortened: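 IL-6/STAT signaling read in ME-180 cells via an SIE beta-lactamase reporter. Stimulus was 40 pM IL-6 (its AC50) for 5 hrs, so both activation and inhibition register.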

[6] = target: Glucocorticoid receptor (Homo sapiens) (UniProt P04150); assay: GR-GFP Redistribution (AID 450;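 active = compounds whose dose series gives a full or clear partial fitted curve of increased nuclear translocation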; note: potency is the fitted concentration of half-maximal effect); conditions: U2OS GR-GFP nuclear translocation, laser cytometry, 2 h
[7] = target: Glucocorticoid receptor (Homo sapiens) (UniProt P04150); assay: GR-EFC Redistribution (AID 451; calls by dose curve; note: potency is the fitted concentration of half-maximal effect); conditions: CHO-K1 GR-EFC translocation, beta-gal luminescence, 2 h
Procedure, shortened: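 CHO-K1 cells stably expressing nuclear-localized β-gal enzyme acceptor and GR fused C-terminally to the enzyme donor fragment; ligand-driven nuclear translocation restores β-gal by complementation. Compounds titrated up to 46 uM final, 2 h at 37 °C; luminescence read.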

[8] = target: Mitogen-activated protein kinase 10 (Mus musculus) (UniProt Q61831); assay: JNK3 AlphaScreen Assay (AID 530); conditions: JNK3 lysate, c-Jun phosphorylation; series mostly up to 11.4 µM;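 note: kinase came from lysate of stimulated human HepG2 cells; signal reports phosphorylation of biotinylated GST-cJun 1-79 at Ser73 with 10 µM ATP; % is set by controls: 0 for no effect and ±100 for the full control effect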
Procedure, shortened: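 Inhibitors reduce antibody binding to phosphorylated biotin-cJun, lowering AlphaScreen luminescence. Lysates from HepG2 cells pre-activated by IL-1beta plus TNF-alpha supplied JNK3; compounds were titrated.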

[9] = target: 3',5'-cyclic-AMP phosphodiesterase 4B (Homo sapiens) (UniProt Q07343); assay: qHTS Assay for Inhibitors of PDE-IV (AID 607; active = well fitted activation curve with a large enough effect in the main read-out, with a control signal flat, not every such curve was filed as active; note: % of control where 0% means no effect); conditions: HEK293 ACTOne CNG channel cells, membrane potential fluorescence; series mostly up to 22.9 µM
Procedure, shortened: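 Live HEK293 cells with a modified cyclic nucleotide-gated (CNG) channel report intracellular cAMP via membrane-potential dye fluorescence (ex 535/em 590 nm). Endogenous PDE-IV was targeted. Compounds were tested at up to 22.9 uM final; RO 20-1724 100 uM served as control.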

[10] = target: Cytochrome P450 2C19 (Homo sapiens) (UniProt P33261); assay: qHTS Assay for Inhibitors and Substrates of Cytochrome P450 2C19 (AID 899; active = well fitted inhibition curve with a large enough effect; note: nearly all actives have a fitted effect of over 60% in size; note: potency is the fitted concentration of half-maximal effect); conditions: recombinant CYP2C19, luciferin-H EGE luminescence; series mostly up to 11.4 µM
Procedure, shortened: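 NADPH-dependent conversion of Luciferin-H EGE (10uM, at KM) by 5nM enzyme in 50mM KPO4, 60 min at 37C following 10 min compound preincubation. Stopped with luciferin detection buffer; luminescence read after 20 min.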

[11] = target: Cytochrome P450 2D6 (Homo sapiens) (UniProt P10635); assay: qHTS Assay for Inhibitors and Substrates of Cytochrome P450 2D6 (AID 891; active = well fitted inhibition curve with a large enough effect; note: nearly all actives have a fitted effect of over 60% in size; note: potency is the fitted concentration of half-maximal effect); conditions: recombinant CYP2D6, luciferin-ME EGE luminescence; series mostly up to 11.4 µM
Procedure, shortened: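 Human CYP2D6 (5 nM) with 30 uM Luciferin-ME EGE (at Km) in 100 mM KPO4, compound preincubated 10 min, then NADPH regeneration system for 60 min at room temperature. Luciferin read by luminescence; normalized to 1.43 uM quinidine.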

Sequence of Cytochrome P450 1A2 (Homo sapiens) (P05177 whole entry, looked up): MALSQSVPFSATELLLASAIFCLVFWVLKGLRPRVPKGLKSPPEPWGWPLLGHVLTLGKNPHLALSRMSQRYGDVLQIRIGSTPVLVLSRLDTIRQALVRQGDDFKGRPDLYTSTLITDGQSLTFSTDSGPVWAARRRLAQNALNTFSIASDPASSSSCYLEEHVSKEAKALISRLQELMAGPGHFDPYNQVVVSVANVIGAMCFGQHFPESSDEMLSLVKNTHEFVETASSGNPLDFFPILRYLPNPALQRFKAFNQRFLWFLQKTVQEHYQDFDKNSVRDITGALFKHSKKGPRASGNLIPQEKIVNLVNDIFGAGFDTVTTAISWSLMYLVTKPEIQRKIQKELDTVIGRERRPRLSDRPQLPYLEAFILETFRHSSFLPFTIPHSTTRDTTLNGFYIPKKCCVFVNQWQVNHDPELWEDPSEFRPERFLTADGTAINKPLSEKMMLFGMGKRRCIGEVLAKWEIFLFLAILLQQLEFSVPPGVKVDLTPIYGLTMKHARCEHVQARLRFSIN
Sequence of 3',5'-cyclic-AMP phosphodiesterase 4B (Homo sapiens) (Q07343 whole entry, looked up): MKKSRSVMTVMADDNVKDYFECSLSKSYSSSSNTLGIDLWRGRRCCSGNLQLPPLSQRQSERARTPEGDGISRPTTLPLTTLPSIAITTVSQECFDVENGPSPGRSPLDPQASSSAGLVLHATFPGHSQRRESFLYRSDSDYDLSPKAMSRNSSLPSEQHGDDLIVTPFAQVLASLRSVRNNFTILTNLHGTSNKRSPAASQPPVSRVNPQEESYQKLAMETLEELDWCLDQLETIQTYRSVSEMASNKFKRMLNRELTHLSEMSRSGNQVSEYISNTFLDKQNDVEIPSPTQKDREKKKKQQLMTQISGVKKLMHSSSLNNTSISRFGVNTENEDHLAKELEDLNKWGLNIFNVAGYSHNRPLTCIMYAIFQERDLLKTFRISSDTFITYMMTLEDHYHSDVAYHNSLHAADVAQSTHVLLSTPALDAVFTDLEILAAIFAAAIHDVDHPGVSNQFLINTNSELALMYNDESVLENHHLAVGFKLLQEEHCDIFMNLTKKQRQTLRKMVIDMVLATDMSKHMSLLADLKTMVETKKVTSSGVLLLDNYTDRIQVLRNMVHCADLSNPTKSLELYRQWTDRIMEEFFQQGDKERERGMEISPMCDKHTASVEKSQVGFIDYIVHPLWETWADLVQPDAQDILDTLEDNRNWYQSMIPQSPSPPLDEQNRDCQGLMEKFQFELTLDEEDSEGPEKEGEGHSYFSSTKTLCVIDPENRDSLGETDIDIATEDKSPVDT
Sequence of Cytochrome P450 2C19 (Homo sapiens) (P33261 whole entry, looked up): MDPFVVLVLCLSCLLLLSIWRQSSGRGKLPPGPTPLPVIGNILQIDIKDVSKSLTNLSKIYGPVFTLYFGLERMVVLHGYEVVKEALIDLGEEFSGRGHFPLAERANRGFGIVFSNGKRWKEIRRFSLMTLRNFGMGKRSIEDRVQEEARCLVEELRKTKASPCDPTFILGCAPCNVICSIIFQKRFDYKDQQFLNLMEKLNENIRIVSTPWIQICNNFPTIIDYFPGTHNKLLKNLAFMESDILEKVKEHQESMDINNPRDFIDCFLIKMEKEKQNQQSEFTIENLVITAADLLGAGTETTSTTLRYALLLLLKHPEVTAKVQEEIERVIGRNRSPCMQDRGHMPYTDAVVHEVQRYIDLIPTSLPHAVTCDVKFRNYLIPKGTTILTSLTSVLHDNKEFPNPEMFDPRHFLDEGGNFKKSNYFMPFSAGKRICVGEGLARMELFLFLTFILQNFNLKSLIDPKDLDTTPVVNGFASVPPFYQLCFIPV
Sequence of Glucocorticoid receptor (Homo sapiens) (P04150 whole entry, looked up, the tested form may be a part): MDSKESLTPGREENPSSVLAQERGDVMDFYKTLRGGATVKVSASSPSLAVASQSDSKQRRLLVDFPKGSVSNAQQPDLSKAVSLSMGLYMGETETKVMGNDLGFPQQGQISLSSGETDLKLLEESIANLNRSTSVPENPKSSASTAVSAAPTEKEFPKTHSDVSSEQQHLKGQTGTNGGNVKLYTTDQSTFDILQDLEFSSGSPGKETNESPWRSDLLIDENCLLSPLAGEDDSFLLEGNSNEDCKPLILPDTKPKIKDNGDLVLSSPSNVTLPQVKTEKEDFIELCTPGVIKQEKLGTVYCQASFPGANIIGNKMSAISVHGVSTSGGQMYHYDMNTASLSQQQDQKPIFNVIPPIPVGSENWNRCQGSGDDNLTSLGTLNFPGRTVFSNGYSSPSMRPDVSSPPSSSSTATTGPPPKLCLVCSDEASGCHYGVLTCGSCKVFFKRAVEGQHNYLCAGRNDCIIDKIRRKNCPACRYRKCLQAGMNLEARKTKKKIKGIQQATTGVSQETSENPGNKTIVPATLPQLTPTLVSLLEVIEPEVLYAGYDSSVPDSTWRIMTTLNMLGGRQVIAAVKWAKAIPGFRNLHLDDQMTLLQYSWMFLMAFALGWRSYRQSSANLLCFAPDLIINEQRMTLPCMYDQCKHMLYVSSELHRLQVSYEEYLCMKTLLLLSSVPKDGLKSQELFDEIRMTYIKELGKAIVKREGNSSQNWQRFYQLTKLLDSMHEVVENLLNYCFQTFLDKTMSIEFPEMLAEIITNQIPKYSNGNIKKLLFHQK
Sequence of Lysosomal acid glucosylceramidase (Homo sapiens) (P04062 whole entry, looked up): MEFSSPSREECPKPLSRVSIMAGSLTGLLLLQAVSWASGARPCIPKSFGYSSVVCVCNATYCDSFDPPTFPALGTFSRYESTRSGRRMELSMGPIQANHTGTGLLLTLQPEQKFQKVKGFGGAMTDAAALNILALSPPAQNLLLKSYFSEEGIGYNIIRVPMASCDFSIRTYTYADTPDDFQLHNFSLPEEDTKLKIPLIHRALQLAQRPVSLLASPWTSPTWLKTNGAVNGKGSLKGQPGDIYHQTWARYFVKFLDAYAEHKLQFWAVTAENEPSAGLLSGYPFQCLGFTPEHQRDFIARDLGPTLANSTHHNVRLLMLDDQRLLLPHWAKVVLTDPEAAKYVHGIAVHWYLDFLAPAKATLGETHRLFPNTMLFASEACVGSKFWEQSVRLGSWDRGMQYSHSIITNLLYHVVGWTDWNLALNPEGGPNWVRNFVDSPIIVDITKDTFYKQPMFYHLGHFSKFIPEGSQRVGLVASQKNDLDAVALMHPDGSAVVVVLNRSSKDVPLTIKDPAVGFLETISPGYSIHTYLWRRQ
Sequence of Cytochrome P450 2D6 (Homo sapiens) (P10635 whole entry, looked up): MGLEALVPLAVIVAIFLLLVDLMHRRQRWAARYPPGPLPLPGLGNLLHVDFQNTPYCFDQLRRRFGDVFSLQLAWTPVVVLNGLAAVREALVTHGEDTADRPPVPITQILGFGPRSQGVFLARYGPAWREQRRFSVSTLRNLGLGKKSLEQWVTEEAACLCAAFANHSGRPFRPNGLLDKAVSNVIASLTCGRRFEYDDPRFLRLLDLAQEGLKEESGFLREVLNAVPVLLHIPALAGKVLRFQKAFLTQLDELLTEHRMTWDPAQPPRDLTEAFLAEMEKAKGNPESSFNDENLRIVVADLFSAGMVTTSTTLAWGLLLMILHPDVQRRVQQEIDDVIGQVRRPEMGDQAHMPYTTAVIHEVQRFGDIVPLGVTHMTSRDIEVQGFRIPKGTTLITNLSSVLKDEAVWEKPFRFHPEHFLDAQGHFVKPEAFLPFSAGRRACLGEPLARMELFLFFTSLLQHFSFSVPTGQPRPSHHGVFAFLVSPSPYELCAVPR

SMILES | Potency [1] [µM] | activity change, negative = inhibition [2] [%] | Potency [3] | activity change, negative = inhibition [4] [%] | activity, negative = inhibition [5] [%] | Potency [6] [µM] | Potency [7] [µM] | Potency [8] | Potency [9] | Potency [10] | activity change, negative = inhibition [3] | Potency [11]
CN1CCc2[nH]nc(-c3n[nH]c4c3CN(C)CC4)c2C1 | > 11.4 | 3.96 | inactive | 4.1 | 2.92 | > 46 | > 9.22 | inactive | inactive | inactive | – | –
O=C(O)[C@@H](c1ccccc1)[C@@H](C(=O)O)c1ccccc1 | > 11.4 | 3.89 | – | 6.48 | -0.514 | > 46 | > 9.22 | inactive | inactive | – | -12% [at 2.29 µM] | inactive
O=C(O)CC1(C(=O)O)CCCCC1 | > 11.4 | -1.19 | – | 7.95 | 1.85 | > 46 | > 9.22 | inactive | inactive | inactive | 5.1% [at 2.29 µM] | inactive
CC[C@@]1([N+](=O)[O-])C[C@H]2C=C[C@@H]1C2 | > 11.4 | 9.4 | – | 4.68 | 3.53 | > 46 | > 9.22 | inactive | inactive | inactive | -12.9% [at 2.29 µM] | inactive
S=c1c2[nH]cnc2ncn1CCSc1ncnc2nc[nH]c12 | > 11.4 | -5.47 | inactive | 23.1 | 7.7 | > 46 | > 9.22 | inactive | inactive | inactive | – | –
c1ccc2c(c1)c1ccccc1n2Cn1c2ccccc2c2ccccc21 | > 11.4 | 10.8 | 0.251 µM (active) | -5.02 | 8.5 | > 46 | > 9.22 | inactive | inactive | 0.398 µM (active) | – | –
Oc1c(Br)cc(Br)cc1CN(Cc1cc(Br)cc(Br)c1O)C1CCCCC1 | > 11.4 | 6.04 | 3.16 µM (active) | 5.11 | -17.9 | > 46 | > 9.22 | inactive | inactive | 0.316 µM (active) | – | 0.251 µM (active)
Cn1c(=O)c2c(nc(C(=N)SCC(=O)O)n2C)n(C)c1=O | > 11.4 | -5.29 | 1.26 µM (active) | 4.58 | -6.13 | > 46 | > 9.22 | inactive | inactive | inactive | – | –
Cn1c([N+](=O)[O-])cnc1CN1CCN(CCO)CC1 | > 11.4 | 11 | – | 2.86 | 10.3 | > 46 | > 9.22 | inactive | inactive | inactive | 9.2% [at 2.29 µM] | –
O=C(O)c1ccc(S(=O)(=O)N=Nc2c(O)[nH]c3ccccc23)cc1 | > 11.4 | -0.32 | inactive | 4.27 | 21.1 | > 46 | > 9.22 | inactive | inactive | inactive | – | –
CC(C)CNC(=O)O | > 11.4 | 8.49 | inactive | 0.858 | 3.89 | > 46 | > 9.22 | inactive | inactive | inactive | – | inactive
CC(C)C(O)(C(C)C)C(C)C | > 11.4 | 7.29 | inactive | 3.44 | 13.2 | > 46 | > 9.22 | inactive | inactive | inactive | – | –
O=C(O)C(Cc1cccs1)C(=O)O | > 11.4 | 7.58 | – | 8.62 | 0.541 | > 46 | > 9.22 | inactive | inactive | inactive | -2.1% [at 2.29 µM] | –
Cc1c(Cl)c(S(N)(=O)=O)cc(S(N)(=O)=O)c1NC(=O)c1ccc(Cl)cc1 | > 11.4 | -4.6 | inactive | 5.51 | 5.58 | > 46 | > 9.22 | inactive | inactive | inactive | – | –
